Assay results published in article PMC13494018.
Values without a mark were called inactive. How the calls were made is not given here.

B1: d8r1_design_ppi_1245_dldesign_0_cycle0_af2pred (protein)
chain: SVAEQRAELAAIVDRTLAAAAAEDPRAAGRAGAAELARLLARSSDEVKPAANAAIAAFNTLIRDPAAGAAALEAVRAELA
B2: d8r1_design_ppi_271_dldesign_0_cycle1_af2pred (protein)
chain: ADAALAALIAEAAQAAYDDGPRGIAALAGALLRAFPSLSAETLAAIIAATAADPAAAAALIAALAAAHPEAAPALAAELRALLAELA
B3: d8r1_design_ppi_1429_dldesign_0_cycle0_af2pred (protein)
chain: SSLESEERLRRMAEGIAERTLRVVERLAKEDLETARRAAENTRGLLAKLGPVAAKIGEETWERAEAILAAIA
B4: d8r1_design_ppi_1444_dldesign_0_cycle0_af2pred (protein)
chain: MEELLARIEEALKRAKEVLKEAKKYSPGAEAIAKAALEAAERALALARAGPERAAEAERELRAAENAIAAAEKLLEA
B5: d8r1_design_ppi_705_dldesign_0_cycle0_af2pred (protein)
chain: MTPSTRAMLHIGRANAAAQALAADPAAAAAAVAEEMAAAAREAAKASPEVREQNLRAMDAAVAALKAANPAVGAAARAAMEEELARL
B6: d8r1_design_ppi_178_dldesign_0_cycle1_af2pred (protein)
chain: ATEAVAQAIVLAAKRAAALPNAATAVANLAALVALLIEDPRVAEGAVEGAKEAAKALEAAGRTEEAKALLSAAEAAVAETAAKRA
B7: d8r1_design_ppi_877_dldesign_0_cycle0_af2pred (protein)
chain: ALRAATEALLAEAERLREEILELGRAAESESVRNFAEGVAREVERLIAEAKAAAADPEAALALAQAALRTAREGLAGVRALTAAKAE
B8: d8r1_design_ppi_1247_dldesign_0_cycle1_af2pred (protein)
chain: SSNKETSKLIREAMKIIGESLAAARAAVAAGDKAAAQAAVDAGVAKIEELAKKSKDPATKETLLKLAENLRRQGARVIA
B9: d8r1_design_ppi_1231_dldesign_0_cycle1_af2pred (protein)
chain: MTEEEMAALVQAARDAAKAAAAAAGPAVAPTMAAMVALAEEERDNPGELESIAQSVATAAARAVAAAAAAA
B10: d8r1_design_ppi_1358_dldesign_0_cycle1_af2pred (protein)
chain: AAAESAALAAALAALRKTEVGPFARQYIIYRLLAQVAEAKGDEETAKRAKAKAEELAKAYPEAAAAADAALALAQAALAA
B11: d8r1_design_ppi_312_dldesign_0_cycle1_af2pred (protein)
chain: ALEEALRATAALVGTASQILAKEDPALAKEVAARILATAVKDPAEAAKLLKEVAKEAKERGWPAAEYYAAAAEALKAAAEA
B12: d8r1_design_ppi_480_dldesign_0_cycle0_af2pred (protein)
chain: SEEEERRRRAEEAADEIVAAAKADPAAAAALAAEFVATSSEEERRLLANILAQKAFEDDAGLTALRAFSLALAEAVA
B13: d8r1_design_ppi_1413_dldesign_0_cycle1_af2pred (protein)
chain: GSLLEELAKKEEELKDEEKMLKAHENALEIGIKKAEEDPAKGAKILENLAKNAEAAAKKASPEIAKKFKELAERAKKAAKEAKKKAA
B14: d8r1_design_ppi_217_dldesign_0_cycle1_af2pred (protein)
chain: GDAVMEAAAAISNAAAAAIAAAKADPAKADEALAAATATAKALADATGKPLVKAVAKGATARVAAVAAAVKAAA
B15: d8r1_design_ppi_473_dldesign_0_cycle1_af2pred (protein)
chain: STAEYLAQQQAALDATLAALDAAAAAVRTSAAGKALGDAAKKAMEIAKKLPVSVQLAVAQNQLAALQAAL
B16: d8r1_design_ppi_978_dldesign_0_cycle1_af2pred (protein)
chain: MKHLEEQRKAAEKVAEKAAKEAEKEIAKVVSEEEAKKLAEKLKEQSKTSNELLVEKHKDLPVEEIEKLAERNAKGLALRALAIAKE
B17: d8r1_design_ppi_660_dldesign_0_cycle1_af2pred (protein)
chain: EQAELEALAAAAKAAAAQAYALALASRAQAPAAYAALQQAFALAAQLPEEVAAELKAAAAQALADGLLAREKAE
B18: d8r1_design_ppi_860_dldesign_0_cycle1_af2pred (protein)
chain: DEAYELAAKALAEAAKLRAAADAALAAAGAAGAVEAAALFTAAVKVLEETAKKLKELGSSLGDFTAAAAEREAARAAARIAAALA
B19: d8r1_design_ppi_1086_dldesign_0_cycle1_af2pred (protein)
chain: AAAAVAAAAAAGGEAAMAEFLDLSNPEQGKELKDKAAAKVAALAAANPAVAAQINAAYNAQLARGKALAAEARADK
B20: d8r1_design_ppi_1486_dldesign_0_cycle0_af2pred (protein)
chain: SEELEKAKEEARKARERLLRLAEEAAAVDPAVAAAGRNAAAGAEKLISTGSLGSARAGKAIAEAAARRAEAVLAAAAAA
B21: d8r1_design_ppi_1032_dldesign_0_cycle0_af2pred (protein)
chain: SEEEENKEKAEALEKAAKNTTAIGDEKAAKDAAGKEKGAKAYNGAAALYEAAAKVSSPERAKEFKAKAAEAKAKAAAAQAAAAA
B22: d8r1_design_ppi_1301_dldesign_0_cycle1_af2pred (protein)
chain: AENEADFNALKRVAQSILDRAAELAAAGADRALVERLAASAVQAAELAAEEGTPEEGAALIAETRAAVAAVLAA
B23: d8r1_design_ppi_136_dldesign_0_cycle1_af2pred (protein)
chain: SAAEEAARKSLFAVADSILAANLARAKAAAAAGDAAAAAAALQNTRDGGEMVTKMALARGDEETAAELAARFAAAAAEIAAILAA
B24: d8r1_design_ppi_888_dldesign_0_cycle1_af2pred (protein)
chain: ATEEEKEKLKKLVEELLKAGKEGTVEEAKKAAEKLVEAAKKASLEAVLAGIAEVAKAAAELAKVNPEAAEVAREAAIELAKIALEKAD
B25: d8r1_design_ppi_655_dldesign_0_cycle0_af2pred (protein)
chain: SDAKAAAQAAKNGAESATEKANEYEAKGKATGDKALLAKAKTLYDSAATLYAFGTKESGGEYQANLDAAKAKAAAAAALLA
B26: d8r1_design_ppi_1212_dldesign_0_cycle1_af2pred (protein)
chain: AAALAEKLVATALAIGDAVLKKYPEAFGAKLAAARALIAADPVAGIRALGEAAAEVAPAEIAPGIRSMLNAIADRAAELLA
B27: d8r1_design_ppi_179_dldesign_0_cycle0_af2pred (protein)
chain: STAARNAAAGIAAAAKENPKSGAKLGKGAIDVLAKKDKKEAAEAAKLAAEQAKAAGKEEVAKEMEELAKKVEAEI
B28: d8r1_design_ppi_1459_dldesign_0_cycle1_af2pred (protein)
chain: EKAEKLRKLAKKLKELGKKIAEGDEEEAKKAAKEAAKAAREAGKISPQGKTLEYLGKKTEEAAKAGDKKTAASLADAAAALMEALAD
B29: d8r1_design_ppi_1244_dldesign_0_cycle0_af2pred (protein)
chain: EEEEKEEKETYEKAYYLAKAAINAVNTGKEAAVASGKAALIAAGKLIPEWAAEAKAAKTAEEIKAVAEKLAEAAKKKIE
B30: d8r1_design_ppi_290_dldesign_0_cycle0_af2pred (protein)
chain: SREEAERLKEEIERLAREGIAGDAETAARAMREIHELAIRSTELDPEDAAEVNQKAAEAMLRVGDAREAMLAA
B31: d8r1_design_ppi_156_dldesign_0_cycle1_af2pred (protein)
chain: MEEEKKKEEEEQKEAERMAKALENAIDAIEARVKAAPAAEQPALAKAADNAAAAADVLKKKDPELGQKVKDRANAVLAAARAK
B32: d8r1_design_ppi_433_dldesign_0_cycle0_af2pred (protein)
chain: SEEEERKEIEEEGRAMARALRTSARHHAELAKKDPAAGRAAFDADAAAIRAGATPEQQPLVDAAVAEGRALLDAVEAAL
B33: d8r1_design_ppi_259_dldesign_0_cycle1_af2pred (protein)
chain: AAAAARLATALANAIAGTNTIKKASTAKSASQFLAASTDRLATLYAADPALVAKLRAAAAAAKAGVDAGLAAAKEALAAATAAG
B34: d8r1_design_ppi_80_dldesign_0_cycle1_af2pred (protein)
chain: ETPEEKANALFRAFNNVATYAAAKVPALAAAAAAAIAASADPAKLGAAAAAFAAAAAATPAAAALGTSAQAIADKAVATAK
B35: d8r1_design_ppi_460_dldesign_0_cycle1_af2pred (protein)
chain: DETGERKATALAAISATVAAAKAAIDANAADPAAAQAALDAAKKALAAIAAKSGLPSVKGVAETAAKKLAAYATAVAAAAA
B36: d8r1_design_ppi_723_dldesign_0_cycle0_af2pred (protein)
chain: GGKSIAEIARIHGARTAAAVLAETGDAAAAAKIKAVAEKAAKEIEKASDNYDKMAEIFRKMVEEIEKITAAAKAAAA
B37: d8r1_design_ppi_1034_dldesign_0_cycle1_af2pred (protein)
chain: DQAFTDAAAAAKALAAIPKYKALGDSLAARVAALAAAAAAARAAGAADPATAAEDAAAAAALAAAAKNIGDFAKAMLKAIEEDE
B38: d8r1_design_ppi_763_dldesign_0_cycle1_af2pred (protein)
chain: MEKAKELAAKGDALEEEAAKATPEEAAKLYREASKYYAEAARLLLPLGDENPEIGKVVKELMAKASASYQKAVALEA

The binders below were run against PDL1, Q9NZQ7.
PDL1, Q9NZQ7, sequence (Q9NZQ7 whole entry): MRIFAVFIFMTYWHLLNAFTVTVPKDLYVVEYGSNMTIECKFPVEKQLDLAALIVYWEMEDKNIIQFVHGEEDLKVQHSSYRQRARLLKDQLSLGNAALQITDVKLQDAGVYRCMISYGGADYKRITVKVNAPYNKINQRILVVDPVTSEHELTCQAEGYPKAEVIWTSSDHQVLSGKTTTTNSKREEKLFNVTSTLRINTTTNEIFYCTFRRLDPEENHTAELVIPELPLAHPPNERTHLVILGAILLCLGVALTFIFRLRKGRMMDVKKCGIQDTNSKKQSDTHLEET

Row | Binder | binding in a display sort
1 | B1 | not found
2 | B2 | not found
3 | B3 | not found
4 | B4 | not found
5 | B5 | not found
6 | B6 | not found
7 | B7 | not found
8 | B8 | not found
9 | B9 | not found
10 | B10 | binds (active)
11 | B11 | not found
12 | B12 | not found
13 | B13 | not found
14 | B14 | not found
15 | B15 | not found
16 | B16 | not found
17 | B17 | not found
18 | B18 | not found
19 | B19 | not found

Row | Binder | binding in a display sort
20 | B20 | not found
21 | B21 | not found
22 | B22 | not found
23 | B23 | not found
24 | B24 | not found
25 | B25 | not found
26 | B26 | not found
27 | B27 | not found
28 | B28 | not found
29 | B29 | not found
30 | B30 | not found
31 | B31 | not found
32 | B32 | not found
33 | B33 | not found
34 | B34 | not found
35 | B35 | not found
36 | B36 | not found
37 | B37 | binds (active)
38 | B38 | not found
